This is an account of results in paper PMC7862700, “An all-to-all approach to the identification of sequence-specific readers for epigenetic DNA modifications on cytosine”.

What all share (experiment): DAPPL (digital affinity profiling via proximity ligation, sequencing); 10 mM Tris-HCl pH 7.5, 50 mM NaCl, 1 mM DTT, 4% glycerol, room temperature, 30 min; GST-TFs on glutathione beads, 16-mer random dsDNA library, 0.1% formaldehyde crosslink after washing; high values mean tight binding
Holding throughout (details): protein: recombinant; tags: N-terminal GST; dsDNA, one strand shown

Assay [1] addresses T1, FLI1 (Homo sapiens, UniProt Q01543 1-452).
T1 sequence: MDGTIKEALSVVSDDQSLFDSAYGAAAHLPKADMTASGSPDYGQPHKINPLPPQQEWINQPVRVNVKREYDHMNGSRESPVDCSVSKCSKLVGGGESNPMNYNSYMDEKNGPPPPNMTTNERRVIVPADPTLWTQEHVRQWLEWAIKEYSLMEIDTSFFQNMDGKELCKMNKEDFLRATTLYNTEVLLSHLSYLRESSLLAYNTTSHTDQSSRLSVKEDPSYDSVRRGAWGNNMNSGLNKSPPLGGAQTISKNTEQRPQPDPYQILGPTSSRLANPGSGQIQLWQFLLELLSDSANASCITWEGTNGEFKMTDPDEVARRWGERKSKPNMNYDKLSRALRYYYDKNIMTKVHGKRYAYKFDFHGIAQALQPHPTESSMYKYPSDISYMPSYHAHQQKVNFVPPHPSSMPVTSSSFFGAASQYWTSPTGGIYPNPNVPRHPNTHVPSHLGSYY
Summed up: (§1)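 A tag-only sample was pooled with DNA-barcoded human transcription factors that had been expressed in yeast as GST fusions and captured on glutathione beads. The pools were incubated for 30 min at room temperature with 200 nmole of a random double-stranded 16-mer DNA library in Tris/NaCl/DTT/glycerol buffer, then washed, crosslinked with 0.1% formaldehyde, proximity-ligated (BsaI/T4 ligase, 1 h, 37 °C), PCR-amplified and sequenced on an Illumina NextSeq500. Binding signal is each hexamer's read frequency for a factor divided by its frequency for the tag-only sample.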

Assay [2] addresses T2, ELK1 (Homo sapiens, UniProt P19419 1-428).
T2 sequence: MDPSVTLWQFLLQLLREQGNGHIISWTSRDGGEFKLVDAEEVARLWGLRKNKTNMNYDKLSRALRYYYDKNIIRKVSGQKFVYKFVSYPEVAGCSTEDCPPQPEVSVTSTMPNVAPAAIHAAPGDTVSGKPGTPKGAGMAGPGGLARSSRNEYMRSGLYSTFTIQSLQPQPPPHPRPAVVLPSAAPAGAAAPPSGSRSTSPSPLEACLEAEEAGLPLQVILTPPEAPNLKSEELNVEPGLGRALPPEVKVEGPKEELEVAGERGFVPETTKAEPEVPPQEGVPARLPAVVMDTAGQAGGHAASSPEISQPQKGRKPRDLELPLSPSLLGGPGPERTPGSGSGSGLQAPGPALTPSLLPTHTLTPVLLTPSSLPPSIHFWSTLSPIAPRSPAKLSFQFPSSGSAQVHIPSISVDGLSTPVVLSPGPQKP
Summed up:
as §1

For assay [3], the target named is T3, GABPA (Homo sapiens, UniProt Q06546 1-454).
T3 sequence: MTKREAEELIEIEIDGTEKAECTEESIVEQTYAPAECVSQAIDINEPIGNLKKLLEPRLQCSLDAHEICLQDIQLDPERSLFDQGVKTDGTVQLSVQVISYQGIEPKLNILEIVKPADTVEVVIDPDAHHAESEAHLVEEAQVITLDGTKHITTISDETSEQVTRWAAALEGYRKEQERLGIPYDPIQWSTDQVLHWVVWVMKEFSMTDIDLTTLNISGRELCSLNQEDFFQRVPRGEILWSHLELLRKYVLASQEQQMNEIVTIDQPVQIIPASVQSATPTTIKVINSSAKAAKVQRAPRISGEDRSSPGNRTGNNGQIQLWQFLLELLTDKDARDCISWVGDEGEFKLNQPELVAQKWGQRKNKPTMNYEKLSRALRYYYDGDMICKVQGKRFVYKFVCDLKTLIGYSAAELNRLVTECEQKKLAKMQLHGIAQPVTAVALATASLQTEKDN
In short, it runs like this:
as §1

Assay [4] has as its target T4, ERG (Homo sapiens, UniProt P11308 1-479).
T4 sequence: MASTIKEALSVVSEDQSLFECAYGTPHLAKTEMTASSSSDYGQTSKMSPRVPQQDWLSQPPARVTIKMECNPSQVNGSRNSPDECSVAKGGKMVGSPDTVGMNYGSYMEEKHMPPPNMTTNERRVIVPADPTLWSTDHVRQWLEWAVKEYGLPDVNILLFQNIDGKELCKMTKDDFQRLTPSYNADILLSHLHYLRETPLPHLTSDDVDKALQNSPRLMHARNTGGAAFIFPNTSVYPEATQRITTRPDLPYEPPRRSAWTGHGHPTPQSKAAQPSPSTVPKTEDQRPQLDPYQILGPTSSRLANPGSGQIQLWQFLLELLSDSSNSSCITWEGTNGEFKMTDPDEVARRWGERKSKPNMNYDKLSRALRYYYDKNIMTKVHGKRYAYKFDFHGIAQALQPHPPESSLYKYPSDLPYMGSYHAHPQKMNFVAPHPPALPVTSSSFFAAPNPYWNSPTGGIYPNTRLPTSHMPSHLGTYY
Summed up:
as §1

The target of assay [5] is ELF1 (Homo sapiens, UniProt P32519 1-619). In short, it runs like this: as §1
Chain of ELF1 (P32519 whole entry): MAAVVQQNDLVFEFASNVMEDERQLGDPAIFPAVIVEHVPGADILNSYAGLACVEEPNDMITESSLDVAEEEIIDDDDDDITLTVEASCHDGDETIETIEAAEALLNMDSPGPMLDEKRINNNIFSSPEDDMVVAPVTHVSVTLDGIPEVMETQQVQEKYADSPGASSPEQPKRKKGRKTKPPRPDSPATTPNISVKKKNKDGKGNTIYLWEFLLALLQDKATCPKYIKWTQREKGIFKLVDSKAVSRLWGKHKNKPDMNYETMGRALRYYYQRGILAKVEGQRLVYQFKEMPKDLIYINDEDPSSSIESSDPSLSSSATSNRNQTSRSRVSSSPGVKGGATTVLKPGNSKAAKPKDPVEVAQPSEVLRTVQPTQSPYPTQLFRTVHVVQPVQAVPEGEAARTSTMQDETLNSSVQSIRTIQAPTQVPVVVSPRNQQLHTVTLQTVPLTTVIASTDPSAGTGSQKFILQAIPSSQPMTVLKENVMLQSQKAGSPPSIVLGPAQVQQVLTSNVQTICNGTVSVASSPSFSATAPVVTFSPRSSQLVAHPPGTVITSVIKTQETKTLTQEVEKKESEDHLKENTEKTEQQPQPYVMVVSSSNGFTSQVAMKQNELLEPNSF
In assay [6] the target is T5, EHF (Homo sapiens, UniProt Q9NZC4 1-300).
T5 sequence: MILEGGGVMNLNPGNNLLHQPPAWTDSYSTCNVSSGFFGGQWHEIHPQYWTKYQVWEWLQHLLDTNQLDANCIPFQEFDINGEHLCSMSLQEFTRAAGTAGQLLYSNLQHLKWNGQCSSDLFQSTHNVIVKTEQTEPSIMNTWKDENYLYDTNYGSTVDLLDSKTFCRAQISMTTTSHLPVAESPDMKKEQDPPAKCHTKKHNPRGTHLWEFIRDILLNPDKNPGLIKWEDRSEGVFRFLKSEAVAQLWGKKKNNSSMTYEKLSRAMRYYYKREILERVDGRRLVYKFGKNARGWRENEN
In short, it runs like this: as §1

Assay [7] deals with SPI1 (Homo sapiens, UniProt P17947 1-270). In short, it runs like this: as §1
Assay [8] has as its target SPIB (Homo sapiens, UniProt Q01892 1-262). Summed up:
as §1

Assay [9] concerns the target T6, ELK3 (Homo sapiens, UniProt P41970 1-407).
T6 sequence: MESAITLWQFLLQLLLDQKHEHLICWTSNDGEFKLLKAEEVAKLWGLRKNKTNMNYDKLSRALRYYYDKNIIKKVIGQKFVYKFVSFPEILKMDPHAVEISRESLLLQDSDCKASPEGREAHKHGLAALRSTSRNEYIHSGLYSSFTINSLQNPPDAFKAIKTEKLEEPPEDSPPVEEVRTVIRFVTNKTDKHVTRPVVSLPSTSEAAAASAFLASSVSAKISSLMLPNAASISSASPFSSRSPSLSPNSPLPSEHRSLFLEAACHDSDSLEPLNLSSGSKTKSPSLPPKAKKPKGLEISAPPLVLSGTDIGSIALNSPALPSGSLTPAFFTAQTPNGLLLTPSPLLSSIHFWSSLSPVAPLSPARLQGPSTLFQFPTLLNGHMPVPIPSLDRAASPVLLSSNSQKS
Summed up: as §1

Chain of SPIB (Q01892 whole entry): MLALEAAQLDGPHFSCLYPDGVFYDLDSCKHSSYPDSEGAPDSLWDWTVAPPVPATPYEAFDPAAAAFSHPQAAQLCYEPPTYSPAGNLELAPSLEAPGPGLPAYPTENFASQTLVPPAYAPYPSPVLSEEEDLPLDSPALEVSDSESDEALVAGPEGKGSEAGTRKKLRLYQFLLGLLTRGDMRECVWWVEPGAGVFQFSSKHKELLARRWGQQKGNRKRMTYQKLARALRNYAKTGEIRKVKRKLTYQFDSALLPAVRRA

On to ACTATC, for which the binding signal in assay [1] is 1.15 fold enrichment (6-mer frequency, TF over GST control); in assay [2], 1.13 fold enrichment (6-mer frequency, TF over GST control); in [3] it was 1.17 fold enrichment (6-mer frequency, TF over GST control); in assay [4], 1.11 fold enrichment (6-mer frequency, TF over GST control); in assay [5], 1.12 fold enrichment (6-mer frequency, TF over GST control); in assay [6] it was 1.14 fold enrichment (6-mer frequency, TF over GST control). Also, the binding signal in assay [7] is 1.21 fold enrichment (6-mer frequency, TF over GST control); in [8], 1.16 fold enrichment (6-mer frequency, TF over GST control); in assay [9] it was 1.07 fold enrichment (6-mer frequency, TF over GST control).
On to ATGACT, for which the binding signal in assay [1] was 1.5 fold enrichment (6-mer frequency, TF over GST control); in assay [2], 1.42 fold enrichment (6-mer frequency, TF over GST control); in [3], 1.39 fold enrichment (6-mer frequency, TF over GST control); in [4], 1.44 fold enrichment (6-mer frequency, TF over GST control); in assay [5], 1.42 fold enrichment (6-mer frequency, TF over GST control); in assay [6] it was 1.35 fold enrichment (6-mer frequency, TF over GST control). Moreover, the binding signal in assay [7] was 1.51 fold enrichment (6-mer frequency, TF over GST control); in [8], 1.52 fold enrichment (6-mer frequency, TF over GST control); in [9], 1.33 fold enrichment (6-mer frequency, TF over GST control).
On to CTATGG, for which the binding signal was 1.25 fold enrichment (6-mer frequency, TF over GST control) in [1]; 1.14 fold enrichment (6-mer frequency, TF over GST control) in assay [2]; 1.21 fold enrichment (6-mer frequency, TF over GST control) in assay [3]; 1.15 fold enrichment (6-mer frequency, TF over GST control) in assay [4]; 1.19 fold enrichment (6-mer frequency, TF over GST control) in assay [5]; 1.3 fold enrichment (6-mer frequency, TF over GST control) in assay [6]. For the same sequence, the binding signal in assay [7] was 1.17 fold enrichment (6-mer frequency, TF over GST control); in assay [8] it was 1.19 fold enrichment (6-mer frequency, TF over GST control); in assay [9], 1.2 fold enrichment (6-mer frequency, TF over GST control).
For the sequence ACATGC, the binding signal in [1] is 1.31 fold enrichment (6-mer frequency, TF over GST control); in assay [2], 1.2 fold enrichment (6-mer frequency, TF over GST control); in assay [3], 1.33 fold enrichment (6-mer frequency, TF over GST control); in [4], 1.24 fold enrichment (6-mer frequency, TF over GST control); in [5], 1.36 fold enrichment (6-mer frequency, TF over GST control); in assay [6], 1.24 fold enrichment (6-mer frequency, TF over GST control). The binding signal is 1.19 fold enrichment (6-mer frequency, TF over GST control) in [7]; 1.2 fold enrichment (6-mer frequency, TF over GST control) in assay [8]; 1.34 fold enrichment (6-mer frequency, TF over GST control) in assay [9].
Regarding ATTGCA, the binding signal in assay [1] is 1.17 fold enrichment (6-mer frequency, TF over GST control); in assay [2], 1.31 fold enrichment (6-mer frequency, TF over GST control); in assay [3], 1.19 fold enrichment (6-mer frequency, TF over GST control); in [4] it was 1.21 fold enrichment (6-mer frequency, TF over GST control); in assay [5], 1.17 fold enrichment (6-mer frequency, TF over GST control); in assay [6] it was 1.14 fold enrichment (6-mer frequency, TF over GST control). In addition, the binding signal is 1.19 fold enrichment (6-mer frequency, TF over GST control) in [7]; 1.17 fold enrichment (6-mer frequency, TF over GST control) in assay [8]; 1.24 fold enrichment (6-mer frequency, TF over GST control) in assay [9].
Take CATTTT: the binding signal in [1] is 1.24 fold enrichment (6-mer frequency, TF over GST control); in [2] it was 1.04 fold enrichment (6-mer frequency, TF over GST control); in assay [3], 1.23 fold enrichment (6-mer frequency, TF over GST control); in [4], 1.14 fold enrichment (6-mer frequency, TF over GST control); in [5], 1.18 fold enrichment (6-mer frequency, TF over GST control); in assay [6], 1.16 fold enrichment (6-mer frequency, TF over GST control). In addition, the binding signal in assay [7] was 1.39 fold enrichment (6-mer frequency, TF over GST control); in assay [8], 1.23 fold enrichment (6-mer frequency, TF over GST control); in [9], 1.15 fold enrichment (6-mer frequency, TF over GST control).
Turning to CTTTGT, the binding signal was 1.34 fold enrichment (6-mer frequency, TF over GST control) in assay [1]; 1.3 fold enrichment (6-mer frequency, TF over GST control) in [2]; 1.2 fold enrichment (6-mer frequency, TF over GST control) in [3]; 1.27 fold enrichment (6-mer frequency, TF over GST control) in assay [4]; 1.36 fold enrichment (6-mer frequency, TF over GST control) in assay [5]; 1.48 fold enrichment (6-mer frequency, TF over GST control) in assay [6]. The binding signal in assay [7] was 1.36 fold enrichment (6-mer frequency, TF over GST control); in [8], 1.22 fold enrichment (6-mer frequency, TF over GST control); in [9], 1.29 fold enrichment (6-mer frequency, TF over GST control).
As for ATACCT, the binding signal in assay [1] is 1.13 fold enrichment (6-mer frequency, TF over GST control); in [2], 1.18 fold enrichment (6-mer frequency, TF over GST control); in assay [3], 1.07 fold enrichment (6-mer frequency, TF over GST control); in assay [4], 1.05 fold enrichment (6-mer frequency, TF over GST control); in assay [5], 1.13 fold enrichment (6-mer frequency, TF over GST control); in assay [6], 1.08 fold enrichment (6-mer frequency, TF over GST control). The binding signal in assay [7] is 1.04 fold enrichment (6-mer frequency, TF over GST control); in [8] it was 1.1 fold enrichment (6-mer frequency, TF over GST control); in assay [9], 1.08 fold enrichment (6-mer frequency, TF over GST control).
